Common to all, as to assay: NCI-60 one-dose screen, 48 h (100 = growth as untreated, 0 = no growth, -100 = all killed)
Conditions in all cases: 10 µM unless noted

Test [1] concerns HCT-15 colon.
Test [2] has as its system HT29 colon.
The test system of test [3] is SNB-75 CNS.
The subject of test [4] is SNB-19 CNS.
Test [5] has as its system U251 CNS.
The subject of test [6] is PC-3 prostate.
The subject of test [7] is SK-MEL-5 melanoma.
The test system of test [8] is UACC-62 melanoma.
For test [9], the system named is SK-MEL-28 melanoma.

This is part of a sample that, as a whole, favours compounds with a hit. Of some 83,000 tested, about 20% had one in any assay.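 For each line, cells grew in 96-well plates with the test compound present at a single concentration for 48 hours.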 Values without a mark were called inactive. The source made the active and inactive calls. Rule for the calls: active = growth percent below 10; inactive = the rest.

Consider `C=C(C)[C@@H]1CC[C@]2(C(=O)NNC(=O)c3cccnc3)CC[C@]3(C)[C@H](CC[C@@H]4[C@@]5(C)CCCNC(C)(C)[C@@H]5CC[C@]43C)[C@@H]12`, for which the growth in test [1] was 62.4%; in test [2] it was 11.3%; in [3], 80%; in test [4], 91.2%; in test [5] it was 64.6%; in test [6], 50.3%. Further, the growth was 74.4% in [7], 91% in [8] and 90% in [9].
For the compound `Cc1oc(-c2ccccc2Cl)cc1C(=O)Nc1ccc(S(N)(=O)=O)cc1`, the growth in test [1] is 103%; in test [2] it was 108%; in [3] it was 89.9%; in test [4] it was 99.1%; in test [5] it was 94.9%; in [6] it was 107%. Further, the growth in test [7] is 97.3%; in test [8], 95.8%; in [9] it was 101%.
For the compound `CN1CCN(c2ccc3nc(-c4[nH]ncc4Nc4ncnc5[nH]ccc45)[nH]c3c2)CC1`, the growth in [1] is 4.21% (active); in test [2] it was 7.01% (active); in test [3], -52.7% (active); in test [4] it was 2.27% (active); in [5], 7.05% (active); in test [6] it was 11.7%. Further, the growth is -13% (active) in [7], 1.28% (active) in test [8] and -11.3% (active) in test [9].
With `O=c1[nH]ncc(Br)c1Br`, the growth in test [1] is 15.7%; in [2], -35.1% (active); in [3] it was 79.8%; in [4], 72.4%; in [5], 30.9%; in test [6], 65.7%. The growth in [7] is 69.4%; in test [8], 87.3%; in [9] it was 14.7%.
As to `C(=C\c1c[nH]c2ccccc12)/c1ccc2ccccc2n1`, the growth in test [1] was 53.9%; in test [2], 33.4%; in [3], 81.1%; in test [4], 84.4%; in [5] it was 59.7%; in [6], 59.3%. In addition, the figures for the growth in test [7], in [8] and in [9] were 96%, 86.8% and 107%, respectively.
With `Cc1cc2nc3c4cc(O)ccc4n(CCN(C)C)c3nc2cc1C`, the growth in test [1] is -29.3% (active); in [2], 1.97% (active); in [3] it was -5.77% (active); in [4], 2.18% (active); in test [5], 3.44% (active); in [6], 6.53% (active). Besides, the growth in [7] is -27.4% (active); in test [8], -49.5% (active); in [9], -8.23% (active).
As to `O=C1c2cccc3cccc(c23)C(=O)N1CC#Cc1ccc2c3c(cccc13)C(=O)N(CCN1CCNCC1)C2=O`, the growth is 61.7% in [1]; 23.5% in [2]; 99.6% in [3]; 86.2% in test [4]; 56.4% in test [5]; 85.5% in test [6]. The growth in test [7] is 103%; in test [8], 105%; in test [9] it was 13.5%.
Take `CC(C)=CCC[C@](C)(O)[C@H]1CC[C@]2(C)[C@@H]1CC[C@@H]1[C@@]3(C)C/C(=C/c4ccc(Br)cc4)C(=O)C(C)(C)[C@@H]3CC[C@]12C`: the growth in [1] was 85.4%; in test [2] it was 77%; in test [3], -50.3% (active); in [4], 95.2%; in test [5], 86.9%; in [6], 70.5%. Also, the growth in test [7] was 96.8%; in test [8], 78.6%; in test [9], 100%.
Consider `N#CC1C(=N)Cc2ccccc2-c2ccccc21` (configuration not stated), for which the growth in [1] was 37.9%; in [2], 12.4%; in test [3] it was 54.3%; in test [4], 64.1%; in test [5], 37.7%; in [6], 62.1%. The growth was 40.7% in test [7], 39.1% in test [8] and 58.3% in [9].
Take `COc1cc(OC)c2c(c1)c1nc3cc(C)c(C)cc3nc1n2CCN(C)C`: the growth in test [1] is 77.2%; in test [2] it was 85.8%; in [3] it was 74.6%; in test [4] it was 89.1%; in [5] it was 90.9%; in test [6] it was 85.3%. For the same compound, the results for the growth in test [7], in test [8] and in test [9] were 94.4%, 94.3% and 104%, respectively.
Regarding `N#CC1=C(N)Oc2c(c(N)nn2-c2ccccc2)C1c1ccc(Cl)cc1` (configuration not stated), the growth was 107% in test [1]; 107% in [2]; 77.3% in test [3]; 94.7% in [4]; 94.9% in test [5]; 91.7% in test [6]. Besides, the results for the growth in test [7], in test [8] and in test [9] were 101%, 86% and 100%, respectively.
As to `CC(=O)c1c(C)[nH]c(-c2nc3ccc(N4CCN(C)CC4)cc3[nH]2)c1-c1ccc(N(C)C)cc1`, the growth in test [1] is 4.03% (active); in test [2], 9.08% (active); in [3], -9.22% (active); in test [4] it was 42.4%; in test [5] it was 51%; in [6] it was 42%. Besides, the growth in test [7] is 2.25% (active); in [8], 21.1%; in test [9] it was 45.8%.
As to `C=C(C)[C@@H]1CC[C@]2(C)[C@H](CC=C3[C@@H]4CC(C)(C)CC[C@]4(C=O)CC[C@]32C)[C@@]1(C)CCCN`, the growth in test [1] is 42.1%; in test [2], 7.12% (active); in test [3], 87.8%; in [4] it was 89.1%; in [5], 69.6%; in [6], 47.5%. The growth in test [7] was 83%; in test [8], 87.8%; in [9], 89.4%.
In the case of `COc1cc(-c2cc(-c3nc4cc(Cl)c(Cl)cc4[nH]3)[nH]n2)cc(OC)c1OC`, the growth was 52% in test [1]; 72.6% in [2]; 70.4% in test [3]; 78.1% in [4]; 75.7% in test [5]; 5.57% (active) in [6]. Besides, the growth is 19.6% in [7], 24.1% in test [8] and 47.6% in test [9].
Take `CCOc1ccc(NC(=O)c2ccccc2-c2ccccc2C(=O)O)cc1`: the growth in test [1] was 106%; in test [2], 107%; in [3] it was 91.3%; in [4], 98.8%; in [5], 112%; in [6] it was 101%. For the same compound, the growth in [7] is 106%; in test [8] it was 99.2%; in test [9] it was 109%.
Turning to `Cc1csc(Nc2nc(-c3cccc(Br)c3)nc(C(Cl)(Cl)Cl)n2)n1`, the growth in [1] was 59.3%; in [2], 18.9%; in [3] it was 52.5%; in test [4], 39.8%; in [5], 35.8%; in test [6] it was 48.9%. The growth in test [7] is 91.1%; in test [8] it was 60.5%; in test [9] it was 47%.
As for `COCCNC1=C(Cl)C(=O)c2ccccc2C1=O`, the growth was 90.3% in test [1]; 101% in test [2]; 74.5% in test [3]; 102% in [4]; 91.3% in [5]; 117% in test [6]. The growth in [7] was -6.75% (active); in [8] it was 90.9%; in [9], 109%.
Consider `CC(C)(C)n1cc(-c2ccnc(NCCCNS(=O)(=O)c3ccc(Cl)cc3)c2)c(-c2cccc(F)c2)n1`, for which the growth was 9.66% (active) in test [1]; 27.6% in test [2]; 76.5% in test [3]; 80% in test [4]; 61.7% in test [5]; 49.7% in test [6]. Besides, the growth is 70.7% in test [7], 84.6% in test [8] and 89.4% in [9].
With `C=C1CC[C@@H](C(=O)OC)Cc2nc(C)ccc21`, the growth in test [1] was 102%; in test [2], 104%; in test [3] it was 100%; in test [4], 97.1%; in [5] it was 103%; in test [6], 98.4%. The growth in test [7] was 101%; in test [8], 96.9%; in test [9], 107%.
On to `NC1=C(C/C(N)=N\O)C(c2ccccc2Cl)c2c(ccc3ccccc23)O1` (configuration not stated), for which the growth was 47.7% in [1]; 97.1% in test [2]; 75.2% in [3]; 86.8% in test [4]; 91.3% in test [5]; 74.2% in [6]. Further, the growth in [7] was 86.8%; in test [8], 52.2%; in [9], 80.2%.
For the compound `O=C1OC(c2ccc(Cl)c(Cl)c2)=C/C1=C/c1cccc([N+](=O)[O-])c1`, the growth in test [1] was 99.1%; in test [2], 93.7%; in test [3], 92.9%; in test [4], 94.9%; in test [5] it was 99.2%; in test [6], 97.9%. Also, the growth in test [7] is 102%; in test [8], 88.7%; in test [9], 105%.
Regarding `O=C1c2cccc3cccc(c23)C(=O)N1CC#Cc1ccc2c3c(cccc13)C(=O)N(CCO)C2=O`, the growth is 82.1% in test [1]; 96.5% in test [2]; 69.9% in test [3]; 96.3% in test [4]; 93.1% in test [5]; 84.8% in [6]. The growth in [7] is 90.8%; in test [8] it was 93.1%; in test [9], 112%.
As for `C=C(C)[C@@H]1CC[C@]2(c3nnc(-c4ccncc4)o3)CC[C@]3(C)[C@H](CC[C@@H]4[C@@]5(C)CCC(=O)NC(C)(C)[C@@H]5CC[C@]43C)[C@@H]12`, the growth in test [1] was 100%; in test [2] it was 99.6%; in [3] it was 93.7%; in test [4], 92.5%; in test [5], 96%; in [6], 69.5%. Also, the growth in [7] is 90.1%; in test [8], 79.7%; in [9] it was 109%.
With `COc1cc2c(cc1OC)C(=O)/C(=C/c1cc(-c3ccc4c(c3)OCO4)n[nH]1)C2`, the growth was -39.9% (active) in test [1]; -29.5% (active) in test [2]; -4.64% (active) in test [3]; 9.31% (active) in test [4]; -75.5% (active) in [5]; -65.7% (active) in test [6]. The growth is 48.4% in [7], 25.8% in test [8] and 0.563% (active) in [9].
Take `CCc1nnc(NC(=O)c2ccoc2COc2ccccc2)s1`: the growth in [1] is 24.3%; in test [2] it was 28.6%; in test [3] it was 8.1% (active); in [4], 42.4%; in test [5], 49.7%; in test [6], 67%. Further, the growth in [7] is 44.5%; in [8], 34.8%; in [9], 51.2%.
`Oc1ccccc1/C=N\NC(=S)Nc1ccc(F)cc1`: the growth was 21.8% in test [1]; 39.1% in [2]; 43.1% in [3]; 36% in test [4]; 27.7% in [5]; 40% in test [6]. For the same compound, the growth is 6.1% (active) in test [7], 2.27% (active) in test [8] and 30.8% in test [9].
Regarding `COC(=O)[C@]12CC[C@@H](C(/C=C/c3cccnc3)=N/O)[C@@H]1[C@H]1CC[C@@H]3[C@@]4(C)CC(=C/c5cccnc5)/C(=N/O)C(C)(C)[C@@H]4CC[C@@]3(C)[C@]1(C)CC2`, the growth was 23.4% in [1]; 32.8% in test [2]; 22.8% in test [3]; 71.9% in [4]; 52.9% in [5]; 20.8% in test [6]. The growth in [7] was -21.5% (active); in test [8], 15.7%; in [9], 50.8%.
For the compound `O=C(O)c1cccc2c1-c1ccc(Cl)cc1C2`, the growth in test [1] was 102%; in [2] it was 109%; in test [3], 88.2%; in [4], 105%; in [5] it was 108%; in [6] it was 108%. For the same compound, the growth in test [7] was 103%; in test [8], 102%; in test [9] it was 108%.
